Records with an inconclusive call do not appear. Activity calls are given as the source filed them. Calls come from the whole dose curve; as a rule, active = well fitted curve in the direction sought with a large enough effect; inconclusive = small, poorly fitted or top-dose-only effect, or another doubt; inactive = no such curve, though single readings can be large; an effect the other way counts as inactive or inconclusive. *1 amine or outer side, *2 acyl side, *3 side chain or, on linkers, in order; H or OH if unused. Where a SMILES comes first, the peptide text is derived from it. Bridges are numbered along the chain shown (N, C = ends). [ ]: non-standard residue; d: D form. The star is where a group is joined. ξ: configuration not given here. X10 = NC1=NCCC(C(N[*:1])C(=O)[*:2])N1; ΔAla(3-NHCONH2) = NC(=O)NC=C(N)C(=O)O; ξβ3hOrn = NCCCC(N)CC(=O)*; Dap = NC[CH](N)C(=O)O
Experiments:
NIH3T3 [1] = assay: Cytotoxic Profiling of Annotated Libraries Using Quantitative High-Throughput Screening (AID 1296008); settings: Five cell lines viability, CellTiter-Glo ATP luminescence, 48-72 h; max response: active compounds read low; note: nearly all actives have a fitted effect of over 60% in size
Method in brief: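 Cells exposed to compounds for 48 or 72 hr at 37 degrees Celsius. Viability read as ATP-coupled luminescence with CellTiter-Glo after 10 min at room temperature.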

MCC-13 = assay: qHTS assay to identify novel small-molecules to repurpose for Merkel cell carcinoma treatment (AID 1296009); settings: MCC and control cell lines, CellTiter-Glo viability, 72 h; series mostly up to 46 µM; note: nearly all actives have a fitted effect of over 60% in size
Method in brief: (§1)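 Cells were incubated with compound for 72 hr at 37 degree celsius before CellTiter-Glo addition. Luminescence was normalized with no-cell wells as full cytotoxicity and DMSO as baseline.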

MCC-26 = assay: as above; settings: MCC and control cell lines, CellTiter-Glo viability, 72 h; series mostly up to 46 µM
Method in brief: as §1

MKL-1 = assay: as above; settings: MCC and control cell lines, CellTiter-Glo viability, 72 h; series mostly up to 46 µM
Method in brief: as §1

MKL-2 = assay: as above; settings: MCC and control cell lines, CellTiter-Glo viability, 72 h; series mostly up to 46 µM
Method in brief: as §1

NIH3T3 [2] = assay: as above; settings: MCC and control cell lines, CellTiter-Glo viability, 72 h; at 44.8 µM (top of the series) unless noted
Method in brief: as §1

UISO = assay: as above; settings: MCC and control cell lines, CellTiter-Glo viability, 72 h; series mostly up to 46 µM
Method in brief: as §1

WaGa = assay: as above; settings: MCC and control cell lines, CellTiter-Glo viability, 72 h; series mostly up to 46 µM
Method in brief: as §1

C33A = assay: Primary qHTS to identify gynecologic anti-cancer compounds using libraries of approved drugs and bioactive compounds (AID 1345084); settings: Gynecologic cancer cell panel viability, ATPlite luminescence, 48 h; series mostly up to 57.5 µM; note: nearly all actives have a fitted effect of over 55% in size
Method in brief: (§2)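 Luminescence from the ATPlite ATP-monitoring reagent indicates viable cell number; lower signal means cytotoxicity. Cells received compound 16 h after seeding and were exposed for 48 h across five concentrations.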

CAOV3 = assay: as above; settings: Gynecologic cancer cell panel viability, ATPlite luminescence, 48 h; series mostly up to 57.5 µM
Method in brief: as §2

CASKI = assay: as above; settings: Gynecologic cancer cell panel viability, ATPlite luminescence, 48 h; series mostly up to 57.5 µM
Method in brief: as §2

Es-2 = assay: as above; settings: Gynecologic cancer cell panel viability, ATPlite luminescence, 48 h; series mostly up to 57.5 µM
Method in brief: as §2

Hek293T [3] = assay: as above; settings: Gynecologic cancer cell panel viability, ATPlite luminescence, 48 h, control line for the selectivity index; series mostly up to 57.5 µM
Method in brief: as §2

JEG-3 = assay: as above; settings: Gynecologic cancer cell panel viability, ATPlite luminescence, 48 h; series mostly up to 57.5 µM
Method in brief: as §2

OV90 = assay: as above; settings: Gynecologic cancer cell panel viability, ATPlite luminescence, 48 h; series mostly up to 57.5 µM
Method in brief: as §2

PA-1 = assay: as above; settings: Gynecologic cancer cell panel viability, ATPlite luminescence, 48 h; series mostly up to 57.5 µM
Method in brief: as §2

SKOV3 = assay: as above; settings: Gynecologic cancer cell panel viability, ATPlite luminescence, 48 h; series mostly up to 57.5 µM
Method in brief: as §2

HEK293T [4] = assay: qHTS assay to identify novel small-molecules to repurpose for Merkel cell carcinoma treatment (AID 1296009); settings: MCC and control cell lines, CellTiter-Glo viability, 72 h; at 44.8 µM (top of the series) unless noted; note: nearly all actives have a fitted effect of over 60% in size
Method in brief: as §1

HeLa = assay: Primary qHTS to identify gynecologic anti-cancer compounds using libraries of approved drugs and bioactive compounds (AID 1345084); settings: Gynecologic cancer cell panel viability, ATPlite luminescence, 48 h; series mostly up to 57.5 µM; note: nearly all actives have a fitted effect of over 55% in size
Method in brief: as §2
% is set by controls: 0 for no effect and ±100 for the full control effect.

CC(C)(C)c1ccc(C(=O)CCCCl)cc1
inactive: outcome (NIH3T3 [1]) | Potency (MCC-13) | Potency (MCC-26) | Potency (MKL-1) | Potency (MKL-2) | outcome (NIH3T3 [2]) | Potency (UISO) | Potency (WaGa) | Potency (C33A) | Potency (CAOV3) | Potency (CASKI) | Potency (Es-2) | Potency (Hek293T [3]) | Potency (JEG-3) | Potency (OV90) | Potency (PA-1) | Potency (SKOV3)

O=C(CCCCC(=O)Nc1c(I)cc(I)c(C(=O)O)c1I)Nc1c(I)cc(I)c(C(=O)O)c1I
inactive: max response (NIH3T3 [1]) 4.23% | outcome (HEK293T [4]) | Potency (MCC-13) | Potency (MCC-26) | Potency (MKL-1) | Potency (MKL-2) | Potency (UISO) | Potency (WaGa) | Potency (C33A) | Potency (CAOV3) | Potency (CASKI) | Potency (Es-2) | Potency (HeLa) | Potency (Hek293T [3]) | Potency (JEG-3) | Potency (OV90) | Potency (PA-1) | Potency (SKOV3)

CCCCCC1Nc2cc(C(F)(F)F)c(S(N)(=O)=O)cc2S(=O)(=O)N1 (centres undefined)
inactive: outcome (NIH3T3 [1]) | Potency (MCC-13) | Potency (MCC-26) | Potency (MKL-1) | Potency (MKL-2) | outcome (NIH3T3 [2]) | Potency (UISO) | Potency (WaGa) | Potency (C33A) | Potency (CAOV3) | Potency (CASKI) | Potency (Es-2) | Potency (HeLa) | Potency (Hek293T [3]) | Potency (JEG-3) | Potency (OV90) | Potency (PA-1) | Potency (SKOV3)

O=C(O)Cn1cnnn1
inactive: max response (NIH3T3 [1]) -2.11% | outcome (HEK293T [4]) | Potency (MCC-13) | Potency (MCC-26) | Potency (MKL-1) | Potency (MKL-2) | Potency (UISO) | Potency (WaGa) | Potency (C33A) | Potency (CAOV3) | Potency (CASKI) | Potency (Es-2) | Potency (HeLa) | Potency (Hek293T [3]) | Potency (JEG-3) | Potency (OV90) | Potency (PA-1) | Potency (SKOV3)

CC(C)(C)NCC(O)COc1ccccc1OCC1CCCO1 (centres undefined)
inactive: outcome (NIH3T3 [1]) | Potency (MCC-13) | Potency (MCC-26) | Potency (MKL-1) | Potency (MKL-2) | outcome (NIH3T3 [2]) | Potency (UISO) | Potency (WaGa) | Potency (C33A) | Potency (CAOV3) | Potency (CASKI) | Potency (Es-2) | Potency (HeLa) | Potency (Hek293T [3]) | Potency (JEG-3) | Potency (OV90) | Potency (PA-1) | Potency (SKOV3)

Clc1ccc2c(c1)Nc1ccccc1S2
inactive: outcome (NIH3T3 [1]) | Potency (MCC-13) | Potency (MCC-26) | Potency (MKL-1) | Potency (MKL-2) | outcome (NIH3T3 [2]) | Potency (WaGa) | Potency (C33A) | Potency (CAOV3) | Potency (CASKI) | Potency (Es-2) | Potency (HeLa) | Potency (Hek293T [3]) | Potency (JEG-3) | Potency (OV90) | Potency (PA-1) | Potency (SKOV3)

Cc1ccccc1C(=O)N1CC/C(=N\OS(=O)(=O)O)c2ccc(Cl)cc21
inactive: max response (NIH3T3 [1]) -8.25% | Potency (MCC-13) | Potency (MCC-26) | Potency (MKL-1) | Potency (MKL-2) | Potency (UISO) | Potency (WaGa) | Potency (C33A) | Potency (CAOV3) | Potency (CASKI) | Potency (Es-2) | Potency (HeLa) | Potency (Hek293T [3]) | Potency (JEG-3) | Potency (OV90) | Potency (PA-1)

Fc1ccc(C(c2ccc(F)cc2)N2CCNCC2)cc1
inactive: max response (NIH3T3 [1]) -2.81% | Potency (MCC-13) | Potency (MCC-26) | Potency (MKL-1) | Potency (MKL-2) | Potency (UISO) | Potency (WaGa) | Potency (C33A) | Potency (CAOV3) | Potency (CASKI) | Potency (Es-2) | Potency (HeLa) | Potency (Hek293T [3]) | Potency (JEG-3) | Potency (OV90) | Potency (PA-1) | Potency (SKOV3)

CCCCCCCCCCCCCCCCCCN(C)C
inactive: max response (NIH3T3 [1]) 0.657% | Potency (MCC-13) | Potency (MCC-26) | Potency (MKL-1) | Potency (MKL-2) | Potency (UISO) | Potency (WaGa) | Potency (C33A) | Potency (CAOV3) | Potency (CASKI) | Potency (Es-2) | Potency (HeLa) | Potency (Hek293T [3]) | Potency (JEG-3) | Potency (OV90) | Potency (PA-1) | Potency (SKOV3)

Nc1nnnn1-c1ccccc1
inactive: max response (NIH3T3 [1]) -4.79% | Potency (MCC-13) | Potency (MCC-26) | Potency (MKL-1) | Potency (MKL-2) | Potency (UISO) | Potency (WaGa) | Potency (C33A) | Potency (CAOV3) | Potency (CASKI) | Potency (Es-2) | Potency (HeLa) | Potency (Hek293T [3]) | Potency (JEG-3) | Potency (OV90) | Potency (PA-1) | Potency (SKOV3)

CC1(C)O[C@@H]2C[C@H]3[C@@H]4CCC5=CC(=O)C=C[C@]5(C)[C@@]4(F)[C@@H](O)C[C@]3(C)[C@]2(C(=O)CO)O1
inactive: max response (NIH3T3 [1]) -1.75% | Potency (MCC-13) | Potency (MCC-26) | Potency (MKL-1) | Potency (MKL-2) | Potency (UISO) | Potency (WaGa) | Potency (C33A) | Potency (CAOV3) | Potency (CASKI) | Potency (Es-2) | Potency (HeLa) | Potency (Hek293T [3]) | Potency (JEG-3) | Potency (OV90) | Potency (PA-1) | Potency (SKOV3)

CCCOc1ccc2c(c1)CC[C@@H]1[C@@H]2CC[C@]2(C)C(OC)CC[C@@H]12 (some centres undefined)
inactive: max response (NIH3T3 [1]) 0.167% | Potency (MCC-13) | Potency (MCC-26) | Potency (MKL-1) | Potency (MKL-2) | Potency (UISO) | Potency (WaGa) | Potency (C33A) | Potency (CAOV3) | Potency (CASKI) | Potency (Es-2) | Potency (HeLa) | Potency (Hek293T [3]) | Potency (JEG-3) | Potency (OV90) | Potency (PA-1) | Potency (SKOV3)

C[C@H]1C[C@H]2[C@@H]3CCC4=CC(=O)C=C[C@]4(C)[C@H]3C(=O)C[C@]2(C)[C@@]1(O)C(=O)CO
inactive: outcome (NIH3T3 [1]) | Potency (MCC-13) | Potency (MCC-26) | Potency (MKL-1) | Potency (MKL-2) | outcome (NIH3T3 [2]) | Potency (UISO) | Potency (WaGa) | Potency (C33A) | Potency (CASKI) | Potency (Es-2) | Potency (HeLa) | Potency (Hek293T [3]) | Potency (JEG-3) | Potency (PA-1) | Potency (SKOV3)

NCCCC(N)CC(=O)NCC1NC(=O)C(CO)NC(=O)C(N)CNC(=O)C(C2CCN=C(N)N2)NC(=O)C(=CNC(N)=O)NC1=O (stereo not drawn) (H-[Dap]S[Dap](ξβ3hOrn)[ΔAla(3-NHCONH2)][X10]; lactam 1-C; configuration not given here)
inactive: max response (NIH3T3 [1]) -5.75% | activity change, negative = cytotoxicity (MCC-13) 7.39% [at 0.597 µM] | activity change, negative = cytotoxicity (MCC-26) 12.9% [at 0.597 µM] | activity change, negative = cytotoxicity (MKL-1) 3.4% [at 0.597 µM] | activity change, negative = cytotoxicity (MKL-2) 1.36% [at 0.597 µM] | activity change, negative = cytotoxicity (UISO) 24.3% [at 0.597 µM] | activity change, negative = cytotoxicity (WaGa) 13.5% [at 0.597 µM] | activity change, negative = cytotoxicity (C33A) 15.1% [at 0.462 µM] | activity change, negative = cytotoxicity (CAOV3) 10.4% [at 0.462 µM] | activity change, negative = cytotoxicity (CASKI) 9.08% [at 0.462 µM] | activity change, negative = cytotoxicity (Es-2) -0.941% [at 0.462 µM] | activity change, negative = cytotoxicity (HeLa) -1.14% [at 0.462 µM] | activity change, negative = cytotoxicity (Hek293T [3]) -1.45% [at 0.462 µM] | activity change, negative = cytotoxicity (JEG-3) 1.16% [at 0.462 µM] | activity change, negative = cytotoxicity (OV90) -2.62% [at 0.462 µM] | activity change, negative = cytotoxicity (PA-1) 8.19% [at 0.462 µM]

Source: PubChem BioAssay (NCATS)
